From PubChem BioAssay
The source made the active and inactive calls. Unless noted, the rule behind the calls is not given here.

Experiments:
[1] = test system: XIP peptide (Xip251-270) binding; assay: small-molecule binders of XIP peptide, primary screen, biochemical, small-molecule microarray, fluorescence 635/667 nm, 0.1 µg/mL protein (AID 1182); conditions: fluorescent protein binding, 635 nm, higher = more signal, called active from +8 up or from −8 down
XIP peptide (Xip251-270) = assay: small-molecule binders of XIP peptide, primary screen, biochemical, small-molecule microarray, fluorescence 635/667 nm, 0.5 µg/mL protein (AID 1183); conditions: small-molecule microarray binding, fluorescence 635 nm; higher = more signal
[2] = Plasmodium falciparum growth inhibition, primary screen, strain 3D7, DAPI fluorescence, 100 nL (AID 1184);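 note: parasites grown inside human red blood cells in medium with human serum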; conditions: P. falciparum 3D7 growth, 3 d, higher = more signal
[3] = target: Homeobox protein Hox-A13 (Mus musculus) (UniProt Q62424); assay: inhibitors of HoxA13-DNA binding, primary screen, biochemical, fluorescence polarization, labeled oligonucleotide (AID 1185); conditions: 15 min, higher = more signal, called active from +8 up or from −8 down
[4] = inhibitors of hydroxyurea-induced Chk1 phosphorylation, primary screen, imaging, HeLa, phospho-Chk1 antibody, percent positive cells (AID 1186); conditions: hydroxyurea-induced phospho-Chk1 immunofluorescence imaging, higher = more signal
[5] = inhibitors of hydroxyurea-induced Chk1 phosphorylation, primary screen, imaging, HeLa, phospho-Chk1 nuclear intensity (AID 1187); conditions: hydroxyurea-induced phospho-Chk1 immunofluorescence imaging, higher = more signal

Homeobox protein Hox-A13 (Mus musculus), sequence (Q62424 whole entry, looked up): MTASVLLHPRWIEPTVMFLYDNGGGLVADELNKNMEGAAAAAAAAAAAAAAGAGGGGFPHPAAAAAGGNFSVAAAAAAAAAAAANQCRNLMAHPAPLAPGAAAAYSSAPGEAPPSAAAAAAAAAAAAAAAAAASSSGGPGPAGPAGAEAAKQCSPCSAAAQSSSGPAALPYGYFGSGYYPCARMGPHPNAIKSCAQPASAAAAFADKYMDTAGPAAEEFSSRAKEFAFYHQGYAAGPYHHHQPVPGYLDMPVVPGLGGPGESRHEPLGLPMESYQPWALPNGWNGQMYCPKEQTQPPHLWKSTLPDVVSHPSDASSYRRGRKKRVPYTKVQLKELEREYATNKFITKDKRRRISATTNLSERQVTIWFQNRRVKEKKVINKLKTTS

C=CCC(OC(C)=O)[C@@H]1[C@@H](N(Cc2cccc3ccccc23)C(=O)Cc2ccc(F)cc2)c2cc(OCCCO)ccc2N1C(=O)c1ccc2ccccc2n1 (stereo partly drawn)
composite z-score [1]: -0.533 (inactive)
composite z-score (XIP peptide (Xip251-270)): -0.272
z-score [2]: -2.13
z-score [3]: -1.34 (inactive)
z-score [4]: -0.172 (inactive)
z-score [5]: -0.761 (inactive)

C=CCOC(=O)[C@H]1[C@@H]2C(=O)O[C@@H](c3ccccc3)[C@@H](c3ccccc3)N2[C@@H](c2ccc(OCCOC(=O)[C@@H]3C[C@@H]4C(=O)N[C@@H](CCCCNC(C)=O)C(=O)N4[C@@H]3c3ccc(O)cc3)cc2)[C@]12C(=O)Nc1ccc(I)cc12
composite z-score [1]: 0.875 (inactive)
composite z-score (XIP peptide (Xip251-270)): 0.811
z-score [2]: -1.96
z-score [3]: -0.356 (inactive)
z-score [4]: -0.235 (inactive)
z-score [5]: 0.0348 (inactive)

COC(=O)[C@@]1(Cc2ccc(F)cc2)[C@H]2c3cc(C(=O)N4CCCC4)n(CCN4CNCC4=O)c3C[C@H]2CN1C(=O)c1ccccc1
composite z-score [1]: 0.207 (inactive)
composite z-score (XIP peptide (Xip251-270)): 0.632
z-score [2]: -1.65
z-score [3]: -5.84 (inactive)
z-score [4]: 0.191 (inactive)
z-score [5]: 0.44 (inactive)

Cc1ccc(S[C@]2(C(=O)NCC(F)(F)F)CC(=O)N(Cc3ccccc3C(F)(F)F)[C@@H]2c2ccc(CO)cc2I)cc1
composite z-score [1]: -0.485 (inactive)
composite z-score (XIP peptide (Xip251-270)): -0.0347
z-score [2]: -0.115
z-score [3]: -2.45 (inactive)
z-score [4]: 0.504 (inactive)
z-score [5]: 1.27 (inactive)

O=C(CS)NCCCCCNC(=O)[C@@H]1C[C@@H]2C(=O)N3CCC[C@H]3C(=O)N2[C@@H]1c1cccc(OCCO)c1
composite z-score [1]: 2.29 (inactive)
composite z-score (XIP peptide (Xip251-270)): 0.839
z-score [2]: 1.05
z-score [3]: -3.61 (inactive)
z-score [4]: 1.25 (inactive)
z-score [5]: 0.575 (inactive)

[N-]=[N+]=NCc1ccccc1C[C@@]1(C(=O)N2CCOCC2)N=C(c2ccc(OCCCO)cc2)O[C@@H]1c1ccccc1
composite z-score [1]: 0.761 (inactive)
composite z-score (XIP peptide (Xip251-270)): 0.74
z-score [2]: -2.73
z-score [3]: -4.1 (inactive)
z-score [4]: 0.123 (inactive)
z-score [5]: 0.608 (inactive)

CC(C)(C)OC(=O)CC[C@]1(C(=O)NCc2ccccc2)N=C(c2ccc(OCCCO)cc2)O[C@H]1c1ccccc1CN=[N+]=[N-]
composite z-score [1]: 0.333 (inactive)
composite z-score (XIP peptide (Xip251-270)): 0.688
z-score [2]: -2.39
z-score [3]: -1.28 (inactive)
z-score [4]: -0.654 (inactive)
z-score [5]: -0.865 (inactive)

COCCOC(=O)N1C(=O)[C@@]2(c3cc(C#CC4(O)CCCCCC4)ccc31)[C@H](c1ccc(O)cc1)N1[C@H](c3ccccc3)[C@H](c3ccccc3)OC(=O)[C@H]1[C@@H]2C(=O)NC[C@H](O)c1ccccc1
composite z-score [1]: 1.71 (inactive)
composite z-score (XIP peptide (Xip251-270)): 0.681
z-score [2]: -0.0194
z-score [3]: -2.78 (inactive)
z-score [4]: -0.145 (inactive)
z-score [5]: -0.154 (inactive)

CO[C@H]1O[C@H](CO)[C@@H](OC(=O)Nc2ccc3c(c2)OCO3)[C@H](OC(=O)c2cc3ccccc3[nH]2)[C@H]1OC(=O)c1cc2ccccc2[nH]1
composite z-score [1]: 0.472 (inactive)
composite z-score (XIP peptide (Xip251-270)): 0.374
z-score [2]: -0.603
z-score [3]: -4.88 (inactive)
z-score [4]: -0.308 (inactive)
z-score [5]: -0.227 (inactive)

CC(c1ccccc1)C(O)C1C=CC2C(=O)N(c3ccccc3)C(=O)C2N1Nc1ccc([N+](=O)[O-])cc1 (stereo not drawn)
composite z-score [1]: 0.725 (inactive)
composite z-score (XIP peptide (Xip251-270)): 0.837
z-score [2]: -0.917
z-score [3]: -3.22 (inactive)
z-score [4]: 0.433 (inactive)
z-score [5]: 0.104 (inactive)

COCCOC(=O)N1C(=O)[C@@]2(c3cc(C#CCCO)ccc31)[C@H](c1ccccc1OCCO)N1[C@H](c3ccccc3)[C@H](c3ccccc3)OC(=O)[C@H]1[C@@H]2C(=O)Nc1nc2ccccc2s1
composite z-score [1]: 1.45 (inactive)
composite z-score (XIP peptide (Xip251-270)): 0.823
z-score [2]: -1.45
z-score [3]: 1.85 (inactive)
z-score [4]: 0.0686 (inactive)
z-score [5]: 0.0927 (inactive)

COC(=O)c1cn(C[C@@H](Cc2ccccc2)NC(=O)N[C@H](CO)CCc2oc(C(C)=O)c(C(=O)OC)c2C(=O)OC)nn1
composite z-score [1]: 0.224 (inactive)
composite z-score (XIP peptide (Xip251-270)): 0.111
z-score [2]: -0.818
z-score [3]: -4.33 (inactive)
z-score [4]: -0.406 (inactive)
z-score [5]: -0.043 (inactive)

COCCOC(=O)N1C(=O)[C@@]2(c3cc(C#CC4=CCCCC4)ccc31)[C@H](c1ccc(OCCO)cc1)N1[C@H](c3ccccc3)[C@H](c3ccccc3)OC(=O)[C@H]1[C@@H]2C(=O)N1CCN(c2ncccn2)CC1
composite z-score [1]: 0.975 (inactive)
composite z-score (XIP peptide (Xip251-270)): 0.278
z-score [2]: -2.19
z-score [3]: 2.06 (inactive)
z-score [4]: 0.313 (inactive)
z-score [5]: 0.448 (inactive)
